# Screening results: PubChem, The Scripps Research Institute Molecular Screening Center
# Compounds with a hit are over-represented: about 2.9% of the library has one in this group of screens.
# KLK7 zymogen act = activators of human kallikrein-7 zymogen. P49862. purified proKLK7, EDANS-DABCYL substrate fluorescence; 100% is mature enzyme control, 0% vehicle. activation, % at 7 µM. 0.9% of 370,000 active. AID 652039;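 active = activation above the mean of all tested compounds plus 3 SD, computed per campaign excluding outliers beyond control limits, cut at about 13% in these data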
# Target sequence (P49862 whole entry, looked up): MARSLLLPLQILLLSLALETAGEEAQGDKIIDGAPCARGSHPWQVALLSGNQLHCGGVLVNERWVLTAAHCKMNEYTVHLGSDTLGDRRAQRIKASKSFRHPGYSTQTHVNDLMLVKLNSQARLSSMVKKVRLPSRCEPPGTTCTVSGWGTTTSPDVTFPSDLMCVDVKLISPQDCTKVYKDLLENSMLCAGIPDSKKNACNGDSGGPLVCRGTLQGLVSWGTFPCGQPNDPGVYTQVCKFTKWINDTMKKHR
# PLCg1 inh = inhibitors of human phospholipase C gamma1. P19174. purified PLC-gamma1, fluorogenic substrate, fluorescence. inhibition, % at 12.2 µM. 0.84% of 370,000 active. AID 720700; in the data active = inhibition above about 9.5%
# PLC-beta3 inh = PLC-beta3 (human) inhibition, primary screen; Q01970; Purified PLC-beta3, fluorogenic substrate, fluorescence; inhibition, % at 12.2 µM; 0.18% of 370,000 active; AID 720704; in the data active = inhibition above about 11%
# ADAM17 inh = ADAM17 inhibition, QFRET primary screen. inhibition, % at 6.95 µM. 0.83% of 370,000 active. P78536. recombinant ADAM17, EDANS/DABCYL FRET peptide cleavage. AID 720648;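 active = inhibition above the mean of compounds lying between control limits plus 3 SD, set per campaign, cut at about 8.5% in these data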
# ADAM10 inh = inhibits human ADAM10; recombinant ADAM10, EDANS/DABCYL FRET peptide cleavage, 3 h; inhibition, % at 7 µM; 0.62% of 370,000 active; AID 720582;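 active = inhibition above a per-campaign cutoff equal to the mean of compounds falling between control-based bounds plus 3 SD, cut at about 20% in these data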
# ADAM10 confirm = human ADAM10 inhibition, confirmation. shares compounds with ADAM10 inh. ADAM10 QFRET peptide cleavage, EDANS fluorescence. inhibition, % at 6.95 µM. 1% of 2,100 active;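 active = inhibition above about 20% chosen separately for each screening run, limit read from the data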
# ADAM17 ctr = inhibits human ADAM17 in ADAM10 exosite counter-screen | inhibition, % at 6.95 µM | ADAM17 QFRET peptide cleavage, EDANS fluorescence | 0.5% of 2,100 active | AID 743214 | shares compounds with ADAM10 inh;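 active = mean triplicate inhibition above the solvent-only control wells' mean plus 3 SD, cut at about 12% in these data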
# Numbers stand for hits; – = inactive; · = not tested or not shown.
SMILES,KLK7 zymogen act,PLCg1 inh,PLC-beta3 inh,ADAM17 inh,ADAM10 inh,ADAM10 confirm,ADAM17 ctr
CCOC(=O)c1ccc(NC(=S)NC(=O)c2cncc(Br)c2)cc1,–,–,–,–,75,–,–
CC(C)(C)CC(C)(C)NC(=O)CSCC(=O)Nc1ccc2ccccc2c1,–,–,–,–,25,–,–
COc1ccc(/C=C2/CN(Cc3ccc(OC)cc3OC)C3=NC(c4ccc5ccccc5c4)CC(=O)N32)cc1 (stereo not drawn),·,–,–,–,–,·,·
COc1ccc(C2NC(=S)N(Cc3ccc(Cl)cc3)C(C)=C2C(C)=O)cc1 (stereo not drawn),–,–,–,–,22.4,–,–
C#Cc1ccc([C@@H]2C=C(C(=O)N3CCN(Cc4ccccc4)CC3)O[C@H](OCC)[C@H]2CCCO)cc1,–,–,–,–,24,–,–
Cc1ccc(F)cc1NC(=O)N1CCN(C2c3ccccc3-c3ccccc32)CC1,–,–,–,–,–,·,·
CCOc1cccc(C(=O)Nc2ccc(N(CC)CC)cc2)c1,–,–,–,–,27,–,–
C[C@@H]1COc2cccc(NC3CC3)c2S(=O)(=O)N1,–,–,–,–,–,·,·
CCOC(=O)COc1ccc(C(C)c2ccc(NC(=O)OC(C)(C)C)cc2)cc1 (stereo not drawn),–,–,–,–,20.6,–,–
Cc1cc(C)n2nc(SCc3ccccc3)nc2n1,–,–,–,–,22,–,–
O=c1[nH][nH]c2c1C(c1ccc(F)cc1)OC(CCc1ccccc1)C2 (stereo not drawn),–,–,–,–,20,–,–
COC(=O)Cn1c(=NC(=O)c2cc(-c3cccs3)nc3ccccc23)sc2cc(S(N)(=O)=O)ccc21,–,–,–,–,–,·,·
O=C(CN1N=C(C(F)(F)F)CC1(O)c1ccc([N+](=O)[O-])cc1)c1ccccc1 (stereo not drawn),–,–,–,–,–,·,·
Cc1cc(C)cc(-n2c(SCC(=O)Nc3cccc(S(=O)(=O)NC4=NCCCCC4)c3)nc3ccccc3c2=O)c1,–,–,–,–,26,–,–
CC(C)CCNC(=O)c1onc(CSc2ccccn2)c1C(=O)NCCC(C)C,–,–,–,–,20,–,–
COc1ccc(Br)c(C(=O)N(C)CC(=O)Nc2ccc(N3CCOCC3)cc2)c1,–,–,–,–,–,·,·
COc1ccc(OC)c(NC(=O)[C@H]2CC=CC[C@H]2C(=O)O)c1,–,–,–,–,–,·,·
Cc1nc(SCc2ccc(O)c([N+](=O)[O-])c2)c([N+](=O)[O-])[nH]1,–,–,–,–,–,·,·
O=C(Cc1ccc(NC2=NC3CS(=O)(=O)CC3S2)cc1)N1CCN(c2ccc(F)cc2)CC1 (stereo not drawn),–,–,–,–,–,·,·
O=C(NCCC(F)(F)F)C1Cc2c(-c3ccccc3Oc3ccccc3)ccnc2O1 (stereo not drawn),–,–,–,–,–,·,·
Clc1ccc(CSc2nnc(CNc3cccc(Cl)c3)o2)cc1,–,–,–,–,20,–,–
Cn1c(NCc2cc(Br)ccc2O)nc2ccccc21,–,–,–,–,21,–,–
COc1cc(O)c2c(=O)c3c(O)ccc(O)c3oc2c1,–,–,–,–,83,–,–
CCCCn1c(NCc2cc(C)ccc2O)nc2ccccc21,–,–,–,–,23,–,–
COC(=O)C[C@H]1CC[C@@H]2[C@@H](COc3ccc(NC(=O)Nc4ccccc4OC)cc3C(=O)N2C)O1,–,–,–,–,–,·,·
SMILES,KLK7 zymogen act,PLCg1 inh,PLC-beta3 inh,ADAM17 inh,ADAM10 inh,ADAM10 confirm,ADAM17 ctr
COc1ccc(C(=O)/C=C/c2ccccc2C(F)(F)F)cc1,–,–,–,–,20,–,–
COc1c2c(nc3occc13)C(CC=C(C)C)(OC)C(=O)C=C2 (stereo not drawn),–,–,–,–,–,·,·
O=C(Nc1cccc(F)c1)Nc1cccc(Cl)c1,–,–,–,–,23.3,–,–
Clc1ccccc1CN(Cc1ccccc1)c1ncnc2nc[nH]c12,–,–,–,–,20,–,–
O=C(/C=C/c1ccco1)NC(=S)Nc1ccccc1,–,–,–,–,23,–,–
CC1(C(=O)NCc2cccc3ccccc23)CCN1Cc1ccccc1OC(F)F (stereo not drawn),–,–,–,–,21,–,–
Cc1nc(NC(=O)COC(=O)CCc2nc3ccccc3s2)c(Cl)cc1Cl,–,–,–,–,–,·,·
Clc1ccccc1C1CC(c2ccccc2)Nc2ncnn21 (stereo not drawn),–,–,–,–,92,–,–
CC(=O)Nc1ccc(/C=N\NC(=O)c2cccc(S(=O)(=O)N(C)C)c2)cc1,–,–,–,–,–,·,·
O=C(CSc1nnc(-c2cccnc2)n1-c1ccc(Cl)cc1)c1ccc(F)cc1,–,–,–,–,–,·,·
CCN(CC)S(=O)(=O)c1cccc(NC(=O)C2SC(=Nc3ccc(C)cc3C)C(C(=O)NC(C)COC)=C2N)c1 (stereo not drawn),–,–,–,–,20.3,–,–
C=C(C)CSc1cc(C)c(C#N)c2nc3ccccc3n12,–,–,–,–,–,·,·
COc1ccc([C@H]2OC(=O)C[C@H]2C(=O)N2CCCC2)cc1OC,–,–,–,–,–,·,·
CC1=CC(=O)C2(C)C(C)=C(C)C12C (stereo not drawn),–,–,–,–,–,·,·
CCOc1cc(/C=N/NC(=O)c2cccc([N+](=O)[O-])c2)ccc1OS(=O)(=O)c1ccccc1,–,–,–,–,28,–,–
COc1ccccc1-c1ccc2c(c1)C(C)(Cc1cc(Cl)ccc1C(F)(F)F)C(=O)N2 (stereo not drawn),–,–,–,–,21,–,–
Cc1cc(SCC(=O)N/N=C/c2ccc(O)c(O)c2)c(C)cc1Br,–,–,–,–,29,–,–
CC(C)N1CCCCC(NC(=O)c2ccc(F)cc2)C1=O (stereo not drawn),–,–,–,–,–,·,·
Cc1ccc(/C=N/NC(=O)CSc2nnc(-c3ccccc3)n2-c2ccc(Cl)cc2)o1,–,–,–,–,26.5,–,–
COc1ccc(C2NCCc3cc(OC)c(OC)cc32)cc1OC (stereo not drawn),–,–,–,–,–,·,·
CC(C)(C)c1ccc(-c2nnc(SCc3ccccc3)n2Cc2ccco2)cc1,–,–,–,–,–,·,·
CC(C)NC(=O)c1c(CSc2ccc(Cl)cc2)noc1C(=O)NCc1ccccc1,–,–,–,–,22,–,–
CC(C)CC1C(=O)N(Cc2cn(CC3CCCCC3)nn2)CCS(=O)(=O)N1Cc1ccc(-c2cccc(CO)c2)cc1 (stereo not drawn),–,–,–,–,24.6,–,–
Cn1cc(C(=O)N/N=C/c2ccc3c(c2)OCO3)c2ccccc21,–,–,–,–,–,·,·
